Screens: PubChem BioAssay, National Center for Advancing Translational Sciences (NCATS)
BAZ2B block = inhibitors of human BAZ2B bromodomain | Q9UIF8 | AlphaScreen BAZ2B-H3K14Ac peptide displacement | Potency, µM (highest dose often 114 µM), for the others: at the highest dose activity change, negative = inhibition, usual class: inhibitors | 360,000 compounds, 4.4% hits | AID 504333; note: % is set by controls: 0 for no effect and ±100 for the full control effect; nearly all actives have a fitted effect of over 60% in size
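Protein-peptide AlphaScreen: BAZ2B 50 nM, b-H3K14Ac 50 nM, 1x PBS pH 7.4 + 0.01% Tween-20. Preincubation 30 min RT; cpd 30 min RT (top 110 uM); beads 20 min RT, light-protected.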
HP1b chromo inh = inhibitors of HP1-beta chromodomain binding to methylated histone tails | AlphaScreen HP1-beta / biotin-H3K9me3 peptide binding | Potency, µM (highest dose often 114 µM), without a hit: at the top dose activity change, negative = inhibition, usual class: inhibitors | 390,000 compounds, 0.56% hits; note: nearly all actives have a fitted effect of over 70% in size
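AlphaScreen: HP1-beta (50 nM) preformed 30 min with biotin-H3(1-18)K9me3 peptide (50 nM) in PBS pH 7.4, 0.01% Tween-20. Compound added for 30 min at RT, then streptavidin donor/nickel chelate acceptor beads (10 ug/mL) for 30 min.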
L3MBTL1 inh = blocks human L3MBTL1; AlphaScreen L3MBTL1–H3K9me1 peptide binding; Potency, µM (highest dose often 57.1 µM), for the others: at the highest dose activity, negative = inhibition, most hits filed as inhibitors; 230,000 compounds, 0.66% hits; AID 485360; note: % is set by controls: 0 for no effect and ±100 for the full control effect; nearly all actives have a fitted effect of over 60% in size
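Read-out is AlphaScreen signal from streptavidin donor and nickel chelate acceptor beads (10 ug/mL final each) bridging L3MBTL1 (50 nM) and biotinylated K9-monomethylated H3(1-15) peptide (75 nM), after 30 min compound exposure at room temperature.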
JMJD2A Tudor inh = inhibitors of human JMJD2A Tudor domain; 390,000 compounds, 4.4% hits; O75164; Potency, µM (titrated, usually from 114 µM), for inactives: top-dose activity change, negative = inhibition, usual class: inhibitors; AlphaScreen JMJD2A-Tudor / H3K4me3 peptide binding; AID 504339; note: % is set by controls: 0 for no effect and ±100 for the full control effect; nearly all actives have a fitted effect of over 50% in size
Target sequence (O75164 whole entry, looked up, the tested form may be a part): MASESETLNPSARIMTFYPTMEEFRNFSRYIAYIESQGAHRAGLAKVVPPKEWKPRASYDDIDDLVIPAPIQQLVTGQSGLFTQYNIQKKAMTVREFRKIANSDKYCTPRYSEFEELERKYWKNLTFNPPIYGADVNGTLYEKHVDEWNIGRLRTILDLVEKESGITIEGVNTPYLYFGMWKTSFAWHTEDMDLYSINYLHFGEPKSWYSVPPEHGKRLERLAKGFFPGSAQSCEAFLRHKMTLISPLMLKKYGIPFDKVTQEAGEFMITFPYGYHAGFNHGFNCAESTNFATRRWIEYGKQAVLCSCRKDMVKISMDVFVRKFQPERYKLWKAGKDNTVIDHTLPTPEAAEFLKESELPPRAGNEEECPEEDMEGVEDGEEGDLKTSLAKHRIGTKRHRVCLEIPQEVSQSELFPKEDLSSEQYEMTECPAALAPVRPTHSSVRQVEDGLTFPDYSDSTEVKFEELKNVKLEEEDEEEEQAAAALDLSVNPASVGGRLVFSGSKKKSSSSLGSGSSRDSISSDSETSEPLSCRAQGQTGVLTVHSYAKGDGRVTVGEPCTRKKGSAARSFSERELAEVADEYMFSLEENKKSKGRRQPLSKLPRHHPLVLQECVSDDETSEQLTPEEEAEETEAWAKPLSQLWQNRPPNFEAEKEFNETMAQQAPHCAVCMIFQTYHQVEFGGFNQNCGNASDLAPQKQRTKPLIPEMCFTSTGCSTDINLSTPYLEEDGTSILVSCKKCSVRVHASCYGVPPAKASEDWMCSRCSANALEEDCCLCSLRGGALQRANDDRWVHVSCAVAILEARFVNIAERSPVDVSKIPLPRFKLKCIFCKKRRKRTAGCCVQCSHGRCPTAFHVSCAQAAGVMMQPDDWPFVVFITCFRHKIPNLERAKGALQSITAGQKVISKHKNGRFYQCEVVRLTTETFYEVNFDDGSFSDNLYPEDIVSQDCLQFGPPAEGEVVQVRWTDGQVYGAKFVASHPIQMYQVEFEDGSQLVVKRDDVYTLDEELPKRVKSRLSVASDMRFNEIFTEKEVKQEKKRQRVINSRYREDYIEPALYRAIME
G9a inh = G9a (human) methyltransferase inhibition; G9a H3K9 monomethylation, AlphaScreen, 2 h; Potency, µM (doses to about 102 µM), for the others: at the top dose activity, negative = inhibition, usual class: inhibitors; 350,000 compounds, 8.8% hits; AID 504332; note: % is set by controls: 0 for no effect and ±100 for the full control effect; nearly all actives have a fitted effect of over 75% in size
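Signal arises when biotinylated H3K9 peptide, once monomethylated, bridges streptavidin donor and antibody-captured acceptor beads. Enzyme at 20 nM was preincubated 15 min with test compounds; peptide 500 nM and SAM 20 uM then reacted for 2 h.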
An asterisk follows results filed as active; ? = inconclusive; / = no result shown; ! = not confirmed by another sample; [ ] = dose if it differs, or a comment. Only some compounds are listed: those with a hit (about 11% of all), similar ones and a draw of the others. Calls come from the whole dose curve; as a rule, active = well fitted inhibition curve with a large enough effect; inconclusive = small, poorly fitted or top-dose-only effect; inactive = no such curve, though single readings can be large or run the other way. Potency is the fitted concentration of half-maximal effect.

SMILES | BAZ2B block | HP1b chromo inh | L3MBTL1 inh | JMJD2A Tudor inh | G9a inh
CN(C)CCNC(=O)c1scc2c1CCCC2 | ? | 24.7% | / | 89.1µM* | /
Cc1c(N=N/C(C(=O)Nc2ccccc2)=C(/O)c2ccccc2)c(=O)n(-c2ccccc2)n1C | 8.91µM* | -3.7% | -5.8% | ? | 14.1µM*
COc1cc(/C=N\N=C2/SC(CC(=O)O)C(=O)N2c2ccc(O)cc2)ccc1O (stereo unspecified) | 11.8% | 6.1% | -2.9% | -9.6% | -5.0%
OCCCn1c(-c2ccccc2)n[nH]c1=S | -2.9% | 24.4% | -18.3% | 28.2µM* | 7.94µM*
CC1CCN(S(=O)(=O)c2ccc(C(=O)Nc3nnc(-c4ccncc4)o3)cc2)CC1 | / | 35.2% | / | -25.0% | -14.5%
COCCCNS(=O)(=O)c1ccc(N2CCCCS2(=O)=O)cc1 | -0.6% | 29.9% | / | -0.7% | -3.3%[12.7 µM]
CC(=O)Nc1cccc(C(=O)OCC(=O)Nc2ccc(Cl)cn2)c1 | -0.7% | 15.0% | 1.4% | -13.3% | -6.9%[2.33 µM]
C=CCc1ccc(OCCn2cncn2)c(OC)c1 | 10.2% | 34.0% | 8.5% | 5.9% | -15.7%
CCOc1ccccc1/C=N/Nc1ccccc1[N+](=O)[O-] | ? | -29.6% | ? | ? | ?
Cc1nn(Cc2ccc(Cl)c(Cl)c2)c(C)c1NC(=O)c1cc(-c2ccco2)on1 | -24.0% | 30.5% | -20.9% | -15.1% | 15.8µM*
Cn1cccc1C(=O)N1CCC2(CC1)CCN(c1ccccc1)CC2 | / | / | / | / | -6.0%[12.7 µM]
O=C(CNC(=O)C1CCCC1)OC(C(=O)Nc1cc(C(F)(F)F)ccc1Cl)c1ccccc1 (stereo unspecified) | / | / | / | -11.0% | /
O=C(NNC(=S)Nc1ccc(Br)cc1)c1cccnc1 | -0.9% | 10.1% | / | -16.1% | 10µM*
C=CCN1C(=O)C2(NNc3ccccc3O2)c2ccccc21 (stereo unspecified) | ? | -7.4% | / | ? | 15.8µM*
CCN1CCN(c2cc(C)c3cc(NC(=S)N4CCOCC4)ccc3n2)CC1 | -25.5% | 10.8%[57 µM] | / | -13.2% | 39.8µM*
COc1cc(/C=N/Nc2nc3ccccc3[nH]2)cc(OC)c1O | ? | ? | -5.9% | -27.5% | 28.2µM*
O=C(CO/N=C/c1ccc(OC(F)F)cc1)N1CCc2ccccc21 | 7.1% | 21.7% | -7.4% | -9.7% | -1.0%[59 µM]
O=C1/C(=C/c2ccc(N3CCOCC3)o2)SC(=Nc2ccccc2)N1CCc1c[nH]c2ccccc12 | ? | -38.3% | -13.8% | ? | ?
Cc1ccc2nc(-c3cccnc3)c(Nc3ccccc3C)n2c1 | -3.4% | 1.6% | / | -9.9% | -6.8%
CN(C)c1ccc(CNC(=O)CN2C(=O)C3CCCCN3c3ccc(C(=O)N4CCCC4)cc32)cc1 (stereo unspecified) | -15.3% | -14.4%[57 µM] | / | -31.0% | -6.9%[59 µM]
CCn1c(SC)nnc1-c1nn(-c2ccccc2)ccc1=O | ? | ? | 11.2% | 3.98µM* | 5.01µM*
Cn1c(N)nc2ccccc2c1=O | -2.8% | 25.9% | 4.4% | -4.1% | -4.5%
COc1cccc(-c2ccc3c(N)c(C(=O)Nc4ccccc4C)sc3n2)c1 | 55.3% | 113.8% | / | 42.9% | -25.2%[59 µM]
C=CCN=C1N[C@@H](c2ccccc2)C(C(=O)OC)=C(C)N1CC | 8.0% | 23.7% | 1.4% | -15.6% | 39.8µM*!
Cc1ccc(-n2nc(C)c(NC(=O)COC(=O)c3ccccc3NCCO)c2C)cc1 | 12.5% | 22.2% | 5.2% | -4.1% | 50.1µM*
SMILES | BAZ2B block | HP1b chromo inh | L3MBTL1 inh | JMJD2A Tudor inh | G9a inh
Cc1ccc(CN2CCN(/N=C/c3cccn3C)CC2)c(C)c1 | 50.1µM* | ? | -16.9% | 39.8µM* | 25.1µM*
CCOC(=O)c1cnc(Cc2ccccc2)[nH]c1=O | -1.0% | 21.8% | 8.3%[2.29 µM] | -11.0% | 8.7%[0.501 µM]
Cc1ccc(CCNC(=O)C(C)n2nc(C)c3c(C)n(-c4ccccc4)nc3c2=O)cc1 (stereo unspecified) | -12.3% | -1.8% | / | -14.5% | 57.8%
CCc1ccc2c(c1)C(C)=CC(C)(C)N2 | ? | -23.7% | / | ? | ?
O=C(CCCCCNC(=O)N1CCn2c1nc1ccccc12)NCc1ccc(F)cc1 | -17.3% | 45.6% | / | -6.9% | 57.6%
CC(/C=C/c1ccc(Cl)o1)=C\C(=O)O | ? | 13.1% | ? | -25.5% | 50.1µM*
COc1ccccc1Nc1ccc(NC(=O)c2cccc([N+](=O)[O-])c2C)cc1 | 10µM* | ? | / | 12.6µM* | 8.6%[2.33 µM]
Cc1ccc(C(=O)N2c3nc(-c4ccco4)nn3C3(CCCCC3)[C@@H]3CCCC[C@@H]32)cc1 | ? | -1.1% | / | -24.5% | ?
